Assay results as given in PubChem BioAssay (NCATS).
Several values for one entry are separate records, joined by “and”; a condition that tells them apart may be missing. Equal values may be shown once. Inconclusive results are not listed. Where a structure was tested more than once in an assay, its records may differ in their call. Activity calls are given as the source filed them. Unless noted, calls follow the shape of the dose curve; as a rule, active = well fitted curve in the direction sought with a large enough effect; inconclusive = small, poorly fitted or top-dose-only effect, or another doubt; inactive = no such curve, though single readings can be large; an effect the other way counts as inactive or inconclusive.

Assays:
[1] = AP1 Signaling Pathway (AID 357; active = well fitted curve in either direction with a large enough effect, not every such curve was filed as active;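 also: ME-180 reporter cells stimulated with EGF at its EC50 level; % is scaled to controls: 0 for no effect and ±100 for the full control effect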); details: ME-180 AP-1-bla reporter, EGF-induced, beta-lactamase ratio, 5 h
How it was run: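 Cells are seeded overnight, exposed to compound titrations and an EC50 level of EGF for 5 hours at 37 °C, then loaded with CCF4 dye for 2.5 hours. Beta-lactamase activity under the AP-1 element is read as a blue/green ratio.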

[2] = target: Cytochrome P450 1A2 (Homo sapiens) (UniProt P05177); assay: p450-cyp1a2 (AID 410; calls by dose curve; also: potency is read from the fitted curve at half-maximal effect;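 as to activity change, negative = inhibition: -100% = full effect of reference inhibitor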); details: recombinant CYP1A2, luciferin-ME demethylation, luminescence; series mostly up to 57 µM
Sequence of Cytochrome P450 1A2 (Homo sapiens) (P05177 whole entry, looked up): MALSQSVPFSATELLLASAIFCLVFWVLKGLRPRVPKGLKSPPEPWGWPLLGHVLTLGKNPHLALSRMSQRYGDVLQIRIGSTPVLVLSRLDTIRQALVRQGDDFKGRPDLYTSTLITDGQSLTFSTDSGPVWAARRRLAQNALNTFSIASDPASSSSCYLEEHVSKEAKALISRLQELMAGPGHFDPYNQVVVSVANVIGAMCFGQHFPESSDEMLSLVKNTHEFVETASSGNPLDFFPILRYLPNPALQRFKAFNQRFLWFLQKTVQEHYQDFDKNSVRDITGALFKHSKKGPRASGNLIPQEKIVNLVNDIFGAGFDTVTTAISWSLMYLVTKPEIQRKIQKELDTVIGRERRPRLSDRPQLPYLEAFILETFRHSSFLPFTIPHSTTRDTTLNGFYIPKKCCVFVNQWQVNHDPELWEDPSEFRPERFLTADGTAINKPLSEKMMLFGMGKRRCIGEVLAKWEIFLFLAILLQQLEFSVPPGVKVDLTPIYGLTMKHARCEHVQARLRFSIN
How it was run: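 20nM CYP1A2 with 100uM Luciferin-ME (at Km) in 100mM KPO4; compound preincubated 10 min, NADPH regeneration added, 60 min at room temperature. Luciferin quantified by luminescence after detection reagent; normalized to 57 uM furafylline.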

[3] = Stat Signaling Pathway (AID 446; active = well fitted curve in either direction with a large enough effect, not every such curve was filed as active;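 also: ME-180 cervical cancer cells given 40 pM IL-6 alongside compound; SIE-controlled beta-lactamase reporter measured as 460/530 nm FRET emission ratio; % is scaled to controls: 0 for no effect and ±100 for the full control effect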); details: ME-180 SIE beta-lactamase reporter, IL-6 stimulated, 5 h
How it was run: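 ME-180 cells carrying a SIE-driven beta-lactamase reporter are stimulated with 40 pM IL-6 for 5 h at 37C in the presence of compound. The 460/530 nm FRET substrate ratio is read after 2.5 h at RT. Data are normalised to 300 pM IL-6 and to 125 nM JAK inhibitor controls.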

[4] = target: Glucocorticoid receptor (Homo sapiens) (UniProt P04150); assay: GR-GFP Redistribution (AID 450;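 active = compounds whose dose series gives a full or clear partial fitted curve of increased nuclear translocation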; also: potency is read from the fitted curve at half-maximal effect); details: U2OS GR-GFP nuclear translocation, laser cytometry, 2 h
Sequence of Glucocorticoid receptor (Homo sapiens) (P04150 whole entry, looked up, the tested form may be a part): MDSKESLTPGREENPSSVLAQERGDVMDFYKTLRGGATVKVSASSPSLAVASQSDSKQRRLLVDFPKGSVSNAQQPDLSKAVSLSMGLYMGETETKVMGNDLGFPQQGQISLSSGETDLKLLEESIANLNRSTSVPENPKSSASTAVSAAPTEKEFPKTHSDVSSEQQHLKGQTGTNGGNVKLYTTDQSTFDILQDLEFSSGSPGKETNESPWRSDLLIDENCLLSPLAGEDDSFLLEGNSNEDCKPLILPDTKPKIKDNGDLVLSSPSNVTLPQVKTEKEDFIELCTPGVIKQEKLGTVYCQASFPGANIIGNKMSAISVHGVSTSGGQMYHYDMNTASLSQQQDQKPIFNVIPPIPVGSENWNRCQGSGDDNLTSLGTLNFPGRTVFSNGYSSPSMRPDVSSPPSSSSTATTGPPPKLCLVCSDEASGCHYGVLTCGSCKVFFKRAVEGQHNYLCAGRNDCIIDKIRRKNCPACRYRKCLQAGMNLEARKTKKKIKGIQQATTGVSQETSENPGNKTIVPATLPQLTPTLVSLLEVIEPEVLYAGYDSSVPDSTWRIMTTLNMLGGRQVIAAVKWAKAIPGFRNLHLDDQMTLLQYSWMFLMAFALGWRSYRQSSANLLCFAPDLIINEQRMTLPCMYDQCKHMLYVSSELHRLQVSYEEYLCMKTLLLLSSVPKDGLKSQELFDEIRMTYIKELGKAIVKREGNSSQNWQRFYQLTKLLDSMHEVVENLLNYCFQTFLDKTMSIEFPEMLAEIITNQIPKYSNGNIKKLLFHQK

[5] = target: Glucocorticoid receptor (Homo sapiens) (UniProt P04150); assay: GR-EFC Redistribution (AID 451; calls by dose curve; also: potency is read from the fitted curve at half-maximal effect); details: CHO-K1 GR-EFC translocation, beta-gal luminescence, 2 h
How it was run: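 CHO-K1 cells stably expressing nuclear-localized β-gal enzyme acceptor and GR fused C-terminally to the enzyme donor fragment; ligand-driven nuclear translocation restores β-gal by complementation. Compounds titrated up to 46 uM final, 2 h at 37 °C; luminescence read.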

[6] = target: Mitogen-activated protein kinase 10 (Mus musculus) (UniProt Q61831); assay: JNK3 AlphaScreen Assay (AID 530; active = well fitted curve in either direction with a large enough effect, not every such curve was filed as active;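 also: kinase came from lysate of stimulated human HepG2 cells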; also: potency is read from the fitted curve at half-maximal effect); details: JNK3 lysate, c-Jun phosphorylation; series mostly up to 57.1 µM
How it was run: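 Inhibitors reduce antibody binding to phosphorylated biotin-cJun, lowering AlphaScreen luminescence. Lysates from HepG2 cells pre-activated by IL-1beta plus TNF-alpha supplied JNK3; compounds were titrated.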

[7] = target: Guanine nucleotide-binding protein G(i) subunit alpha-1 (Homo sapiens) (UniProt P63096); assay: qHTS Assay for Inhibitors of RGS12 GoLoco Motif Activity (Green Fluorophore) (AID 879); details: Galphai1/FITC-RGS12 GoLoco peptide, fluorescence polarization; series mostly up to 57.1 µM;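 also: 0% = labeled peptide with Gαi1 and full inhibition = labeled peptide alone without protein; negative values mean loss of peptide binding seen as reduced polarization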
Sequence of Guanine nucleotide-binding protein G(i) subunit alpha-1 (Homo sapiens) (P63096 whole entry, looked up): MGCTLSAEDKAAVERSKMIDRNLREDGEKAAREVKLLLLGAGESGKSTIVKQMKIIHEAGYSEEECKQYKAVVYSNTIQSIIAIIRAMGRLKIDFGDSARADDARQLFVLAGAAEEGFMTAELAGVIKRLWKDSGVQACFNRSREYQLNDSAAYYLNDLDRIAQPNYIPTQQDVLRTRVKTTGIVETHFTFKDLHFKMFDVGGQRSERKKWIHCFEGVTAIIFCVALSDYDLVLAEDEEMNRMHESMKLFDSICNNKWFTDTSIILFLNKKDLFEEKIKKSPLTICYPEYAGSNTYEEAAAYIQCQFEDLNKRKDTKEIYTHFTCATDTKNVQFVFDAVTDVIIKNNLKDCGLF
How it was run: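 Fluorescence polarization assay: 50 nM Gαi1 with 10 nM FITC-labeled RGS12 GoLoco peptide in 10 mM Tris pH 7.5, 150 mM NaCl, 0.1 mM GDP, 0.05% NP40, 10 min at room temperature with compound.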

[8] = qHTS Assay for Identification of Small Molecule Agonists for Thrombopoietin (TPO) Signaling Pathway (AID 917); details: TPO signaling pathway reporter cells, agonist qHTS, stimulated with TPO at its EC50; series mostly up to 38.5 µM; also: % is scaled to controls: 0 for no effect and ±100 for the full control effect
How it was run: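 Luminescence from a Glycoprotein IIb promoter–driven luciferase reporter served as read-out in murine Ba/F3 cells carrying the human TPO receptor. Cells, deprived of IL-3 overnight, received compounds with 26 pM TPO and were incubated 24 hrs at 37 C.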

[9] = target: Pyruvate kinase (Leishmania mexicana) (UniProt Q27686); assay: qHTS Validation Assay for Inhibitors of Leishmania Mexicana Pyruvate Kinase (AID 945);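 also: 0% = DMSO only neutral control wells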; details: purified L. mexicana pyruvate kinase, enzyme activity, E451W mutant enzyme; series mostly up to 57.5 µM
Sequence of Pyruvate kinase (Leishmania mexicana) (Q27686 2-499 E452W): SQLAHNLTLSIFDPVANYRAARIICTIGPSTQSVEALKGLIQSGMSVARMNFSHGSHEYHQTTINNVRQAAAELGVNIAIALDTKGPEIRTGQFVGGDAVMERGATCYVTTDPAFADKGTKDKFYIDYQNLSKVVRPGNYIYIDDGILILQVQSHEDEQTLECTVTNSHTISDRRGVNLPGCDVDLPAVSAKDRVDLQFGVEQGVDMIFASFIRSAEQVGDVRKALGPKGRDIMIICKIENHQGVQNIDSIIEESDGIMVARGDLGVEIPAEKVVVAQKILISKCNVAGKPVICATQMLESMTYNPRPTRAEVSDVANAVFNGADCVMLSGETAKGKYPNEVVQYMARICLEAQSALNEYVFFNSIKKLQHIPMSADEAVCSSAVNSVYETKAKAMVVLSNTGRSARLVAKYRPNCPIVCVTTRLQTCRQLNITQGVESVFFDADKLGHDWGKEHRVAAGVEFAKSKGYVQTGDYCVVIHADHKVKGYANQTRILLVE
How it was run: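 LmPYK E451W 0.2 nM; 0.5 mM PEP, 0.1 mM ADP, 7 mM MgCl2, 50 mM KCl, imidazole pH 7.2, 0.01% Tween 20, 0.05% BSA; 1 h RT; PKLight luminescence; DMSO-normalized.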

[10] = target: Pyruvate kinase PKM (Homo sapiens) (UniProt P14618); assay: qHTS Assay for Activators of Human Muscle Pyruvate Kinase (AID 954; active = well fitted curve in the direction sought with a large enough effect, not every such curve was filed as active;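 also: 0% = uninhibited enzyme and -100% = no enzyme or full thiadiazolimine inhibition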); details: purified human muscle pyruvate kinase, luciferase-coupled luminescence, 1 h; series mostly up to 57.5 µM
How it was run: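 Purified human PKM2 (0.1 nM) with 0.5 mM PEP (Km) and 0.1 mM ADP in 50 mM imidazole pH 7.2, KCl, MgCl2, 1 h at room temperature; ATP formed read by coupled luciferase luminescence. Normalized to no-enzyme/110 uM thiadiazolimine inhibition; 0.3 nM enzyme column for activation.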

[11] = target: Alpha-galactosidase A (Homo sapiens) (UniProt P06280); assay: Counterscreen for Glucocerebrosidase Inhibitors: qHTS Assay for Human alpha-Galactosidase at pH 4.5 (AID 992); details: purified enzyme, fluorogenic substrate; series mostly up to 76.9 µM; also: 0% is about no effect
Sequence of Alpha-galactosidase A (Homo sapiens) (P06280 whole entry, looked up): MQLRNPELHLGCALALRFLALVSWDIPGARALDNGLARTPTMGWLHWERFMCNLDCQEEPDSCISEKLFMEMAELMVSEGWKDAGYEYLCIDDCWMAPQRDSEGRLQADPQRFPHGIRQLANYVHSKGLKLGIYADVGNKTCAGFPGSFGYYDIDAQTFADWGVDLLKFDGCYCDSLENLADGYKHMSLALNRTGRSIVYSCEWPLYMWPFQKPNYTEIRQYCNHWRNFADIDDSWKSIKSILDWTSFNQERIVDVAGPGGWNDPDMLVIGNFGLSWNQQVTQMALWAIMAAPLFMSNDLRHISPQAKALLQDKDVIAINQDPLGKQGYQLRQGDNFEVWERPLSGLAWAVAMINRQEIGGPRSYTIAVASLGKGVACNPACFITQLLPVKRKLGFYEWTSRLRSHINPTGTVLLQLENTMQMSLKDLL
How it was run: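 Human enzyme (2 nM) with 80 uM 4-methylumbelliferyl alpha-D-galactopyranoside in 50 mM citric acid, 0.005% Tween-20, pH 4.5, 20 min at room temperature. Compounds 0.7 nM–77 uM; fluorescence Ex 365/Em 440 after pH 10 stop; AC50 from Hill fits.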

[12] = target: alpha-glucosidase (Oryza sativa, rice) (UniProt Q653V4); assay: Counterscreen for Glucocerebrosidase Inhibitors: qHTS Assay for Rice alpha-Glucosidase at pH 5.0 (AID 997); details: rice alpha-glucosidase enzyme activity; series mostly up to 76.9 µM;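 also: 0% = full activity with enzyme and -100% = basal without enzyme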
How it was run: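 Rice alpha-glucosidase (4 nM final) with 400 uM 4-methylumbelliferyl-alpha-D-glucopyranoside in citrate buffer pH 5.0, 20 min at room temperature, stopped at pH 10; fluorescence 365/440 nm, compounds 0.7 nM–77 uM, AC50 from Hill fits.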

[13] = qHTS Assay for Lipid Storage Modulators (AID 1519; calls by dose curve); details: Drosophila S3 cells, BODIPY lipid droplet/cell ratio, laser cytometry, cells loaded with oleic acid; for activity change, negative = inhibition: at 25.7 µM (top of the series)
How it was run: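 Cells seeded at 5,000 per well were treated with compounds over a concentration series and loaded with oleic acid (400 uM, as added). Lipid droplet fluorescence (488 nm excitation, 500-530 nm channel) was read by laser-scanning cytometry and normalized to 20 uM Triacsin C.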

[14] = target: Ubiquitin carboxyl-terminal hydrolase 1 (Homo sapiens) (UniProt O94782); assay: Inhibitors of USP1/UAF1: Pilot qHTS (AID 504865); details: purified USP1/UAF1, Ub-rhodamine cleavage fluorescence; series mostly up to 54.9 µM;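 also: rhodamine fluorescence freed from ubiquitin-rhodamine substrate followed over time; top concentration of the series differs between compounds; % is scaled to controls: 0 for no effect and ±100 for the full control effect; nearly all actives have a fitted effect of over 35% in size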
Sequence of Ubiquitin carboxyl-terminal hydrolase 1 (Homo sapiens) (O94782 whole entry, looked up): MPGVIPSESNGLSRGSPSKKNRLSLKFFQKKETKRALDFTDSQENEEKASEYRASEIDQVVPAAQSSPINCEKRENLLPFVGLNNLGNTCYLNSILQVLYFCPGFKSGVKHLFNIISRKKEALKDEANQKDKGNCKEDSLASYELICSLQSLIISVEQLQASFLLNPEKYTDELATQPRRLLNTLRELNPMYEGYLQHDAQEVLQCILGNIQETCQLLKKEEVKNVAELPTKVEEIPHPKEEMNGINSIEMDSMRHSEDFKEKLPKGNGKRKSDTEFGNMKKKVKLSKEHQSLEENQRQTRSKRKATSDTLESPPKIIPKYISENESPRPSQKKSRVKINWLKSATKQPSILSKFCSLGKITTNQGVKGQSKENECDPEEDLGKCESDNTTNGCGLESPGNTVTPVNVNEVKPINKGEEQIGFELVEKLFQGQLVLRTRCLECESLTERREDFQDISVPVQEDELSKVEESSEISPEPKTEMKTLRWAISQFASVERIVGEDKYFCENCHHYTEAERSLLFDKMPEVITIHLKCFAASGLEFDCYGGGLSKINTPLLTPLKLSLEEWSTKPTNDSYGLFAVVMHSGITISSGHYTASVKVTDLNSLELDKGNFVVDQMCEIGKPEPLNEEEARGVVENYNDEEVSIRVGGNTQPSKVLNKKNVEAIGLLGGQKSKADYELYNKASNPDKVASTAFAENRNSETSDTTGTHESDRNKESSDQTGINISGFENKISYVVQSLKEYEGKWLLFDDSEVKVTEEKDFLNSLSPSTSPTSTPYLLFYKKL
How it was run: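 In 50mM HEPES pH 7.8 containing 0.5mM EDTA, 1mM TCEP, 0.1 mg/ml BSA and 0.01% Tween-20, 1nM USP1/UAF1 is exposed to compound for 15 min, then Ub-Rho (150nM final) is added and fluorescence is read over time.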

[15] = NFAT Signaling Pathway (AID 444; active = well fitted curve in either direction with a large enough effect, not every such curve was filed as active;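 also: carbachol stimulus at about its EC50 of 1 µM final; % is scaled to controls: 0 for no effect and ±100 for the full control effect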); details: Jurkat NFAT-bla M1, carbachol, beta-lactamase ratio, 5 h
How it was run: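 Jurkat cells carrying an NFAT-driven β-lactamase reporter and co-transfected muscarinic M1 receptor were treated with compound plus carbachol (1 uM final, an EC50 level) for 5 h at 37 °C. CCF4 loading followed for 1 h at RT; 460/530 nm ratio gave %activity.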

[16] = target: 3',5'-cyclic-AMP phosphodiesterase 4B (Homo sapiens) (UniProt Q07343); assay: qHTS Assay for Inhibitors of PDE-IV (AID 607; active = well fitted activation curve with a large enough effect in the main read-out, with a control signal flat, not every such curve was filed as active; also: % of control where 0% means no effect); details: HEK293 ACTOne CNG channel cells, membrane potential fluorescence; series mostly up to 22.9 µM
Sequence of 3',5'-cyclic-AMP phosphodiesterase 4B (Homo sapiens) (Q07343 whole entry, looked up): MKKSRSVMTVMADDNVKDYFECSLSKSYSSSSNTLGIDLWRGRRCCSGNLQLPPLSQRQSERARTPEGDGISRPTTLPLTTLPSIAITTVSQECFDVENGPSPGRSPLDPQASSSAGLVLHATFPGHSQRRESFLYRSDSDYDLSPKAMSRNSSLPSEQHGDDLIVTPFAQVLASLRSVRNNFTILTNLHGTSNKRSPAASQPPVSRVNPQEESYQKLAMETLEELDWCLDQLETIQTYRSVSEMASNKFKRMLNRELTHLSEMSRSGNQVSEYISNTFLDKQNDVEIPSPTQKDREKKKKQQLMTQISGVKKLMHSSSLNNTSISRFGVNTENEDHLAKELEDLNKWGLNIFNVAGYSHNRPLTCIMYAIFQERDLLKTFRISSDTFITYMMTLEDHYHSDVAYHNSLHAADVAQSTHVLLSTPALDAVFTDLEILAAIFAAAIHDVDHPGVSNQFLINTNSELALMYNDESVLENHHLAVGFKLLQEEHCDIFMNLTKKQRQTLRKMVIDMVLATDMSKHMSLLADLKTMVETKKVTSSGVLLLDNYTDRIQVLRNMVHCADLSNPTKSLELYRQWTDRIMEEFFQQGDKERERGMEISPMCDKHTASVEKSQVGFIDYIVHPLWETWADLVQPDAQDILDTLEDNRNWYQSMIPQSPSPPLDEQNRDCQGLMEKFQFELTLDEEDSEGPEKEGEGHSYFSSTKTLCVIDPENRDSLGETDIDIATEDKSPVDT
How it was run: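 HEK293 ACTOne cells with CNG channel (1000/well), endogenous PDE4; membrane potential dye, compounds up to 22.9 uM final. Fluorescence Ex 535/Em 590; RO 20-1724 (100 uM final) as reference.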

[17] = target: Cytochrome P450 2D6 (Homo sapiens) (UniProt P10635); assay: qHTS Assay for Inhibitors and Substrates of Cytochrome P450 2D6 (AID 891); details: recombinant CYP2D6, luciferin-ME EGE luminescence; series mostly up to 57.1 µM;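 also: luciferin methyl ether substrate demethylated by CYP2D6 with NADPH regeneration; % is scaled to controls: 0 for no effect and ±100 for the full control effect; nearly all actives have a fitted effect of over 60% in size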
Sequence of Cytochrome P450 2D6 (Homo sapiens) (P10635 whole entry, looked up): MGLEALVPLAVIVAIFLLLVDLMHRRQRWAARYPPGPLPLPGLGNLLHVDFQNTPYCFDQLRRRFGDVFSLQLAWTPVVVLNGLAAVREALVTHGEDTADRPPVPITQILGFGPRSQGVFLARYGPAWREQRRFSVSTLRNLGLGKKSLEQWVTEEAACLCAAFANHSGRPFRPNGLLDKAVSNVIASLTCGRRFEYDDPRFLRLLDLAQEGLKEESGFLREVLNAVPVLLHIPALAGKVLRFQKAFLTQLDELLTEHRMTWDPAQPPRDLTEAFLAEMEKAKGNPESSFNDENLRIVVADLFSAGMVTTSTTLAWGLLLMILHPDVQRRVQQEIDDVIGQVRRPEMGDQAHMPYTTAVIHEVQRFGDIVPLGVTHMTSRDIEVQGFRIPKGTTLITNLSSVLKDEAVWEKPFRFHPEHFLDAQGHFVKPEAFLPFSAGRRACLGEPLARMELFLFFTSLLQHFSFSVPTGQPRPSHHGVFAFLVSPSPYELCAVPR
How it was run: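 Human CYP2D6 (5 nM) with 30 uM Luciferin-ME EGE (at Km) in 100 mM KPO4, compound preincubated 10 min, then NADPH regeneration system for 60 min at room temperature. Luciferin read by luminescence; normalized to 1.43 uM quinidine.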

[18] = qHTS profiling for inhibitors of Plasmodium falciparum proliferation (AID 504749);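 also: 0% = DMSO vehicle and full inhibition = artemisinin control; nearly all actives have a fitted effect of over 60% in size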; details: P. falciparum in erythrocytes, SYBR Green DNA, 72 h
How it was run: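 Parasite proliferation within erythrocytes, 72 h exposure. Endpoint: SYBR Green I fluorescence after overnight lysis at room temperature. Controls: 0.29 uM artemisinin, DMSO.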

[19] = measured here: cell count channel max response
[20] = measured here: lipid channel max response
[21] = at 7.69 µM (top of the series) unless noted

CN(C)CC[C@@H](c1ccccc1)c1ccccn1
inactive: activity change, negative = inhibition ([1]; at 17.2 µM (top of the series)) 4.02% | activity change, negative = inhibition ([1]; at 38 µM (top of the series)) 8.55% | Potency [2] | activity, negative = inhibition ([3]; at 17.2 µM (top of the series)) 8.97% | activity, negative = inhibition ([3]; at 38 µM (top of the series)) 22.6% | Potency [4] > 46 µM and > 20.6 µM | Potency [5] > 46 µM and > 20.6 µM | Potency [6] | Potency [7] | outcome [8] | outcome [9] | outcome [10] | outcome [11] | outcome [12] | activity change, negative = inhibition [13] 1.47% | Potency [14]
1.01%: max response [13, 19]
2.03%: max response [13, 20]

CN1CCc2cccc3c2[C@@H]1Cc1ccc(O)c(O)c1-3
2.96%: max response [13, 19]
6.43%: max response [13, 20]
inactive: activity change, negative = inhibition ([1]; at 17.2 µM (top of the series)) -20.2% | activity change, negative = inhibition ([1]; at 38 µM (top of the series)) -26.6% | activity change, negative = inhibition ([15]; at 17.2 µM (top of the series)) -6.25% | activity change, negative = inhibition ([15]; at 38 µM (top of the series)) -15.4% | activity, negative = inhibition ([3]; at 17.2 µM (top of the series)) 1.07% | activity, negative = inhibition ([3]; at 38 µM (top of the series)) -10.2% | Potency [4] > 46 µM and > 20.6 µM | Potency [5] > 46 µM and > 20.6 µM | Potency [16] | Potency [7] | Potency [17] | outcome [9] | outcome [11] | outcome [12] | activity change, negative = inhibition [13] 2.32% | Potency [14]
inactive and 15.8 µM (active): Potency [6]

CO/N=C(\C(=O)N[C@@H]1C(=O)N2C(C(=O)O)=C(COC(C)=O)CS[C@@H]12)c1csc(N)n1
inactive and 12.6 µM (active): Potency [2]
inactive: activity change, negative = inhibition ([1]; at 17.2 µM (top of the series)) -5.85% | activity change, negative = inhibition ([1]; at 38 µM (top of the series)) -1.56% | activity, negative = inhibition ([3]; at 17.2 µM (top of the series)) 3.57% | activity, negative = inhibition ([3]; at 38 µM (top of the series)) -20.5% | Potency [4] > 46 µM and > 20.6 µM | Potency [5] > 46 µM and > 20.6 µM | Potency [6] | Potency [16] | Potency [7] | outcome [8] | outcome [9] | outcome [11] | outcome [12] | activity change, negative = inhibition [13] -0.702% | Potency [14] | activity, negative = inhibition ([18]; at 28.7 µM (top of the series), parasite line A) 7.66% | activity, negative = inhibition ([18]; at 28.7 µM (top of the series), parasite line B) -2.07%
-14.6%: max response [13, 20]
-14.1%: max response [13, 19]

NC(=O)OC[C@H](O)COc1ccc(Cl)cc1
12%: max response [13, 20]
14%: max response [13, 19]
active: Potency [2] 10 µM
inactive: activity change, negative = inhibition [1, 21] -4.9% [at 17.2 µM] | activity change, negative = inhibition [15, 21] -9.21% [at 17.2 µM] | activity, negative = inhibition [3, 21] 14.1% [at 17.2 µM] | Potency [4] > 20.6 µM | Potency [5] > 20.6 µM | Potency [6] | Potency [16] | activity change, negative = inhibition [13] -1.93% | activity, negative = inhibition ([18]; at 12.8 µM (top of the series), parasite line A) -2.39% | activity, negative = inhibition ([18]; at 12.8 µM (top of the series), parasite line B) -7.73%
